Each molecule was assayed on HCI01 (cells of a triple-negative basal-like breast cancer xenograft) (assay: cell viability of combination (% of vehicle); higher = less cytotoxic). Details: 1 µM; 72 h; partner dose: 10 nM.
Experimental: (§1)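 PDX cells were treated for 72 h with each drug at 1 µM plus afatinib (10 nM; 1 µM for WHIM30). Luciferase viability is expressed as percent of vehicle.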

First: COC(=O)C1=C(C)NC(C)=C(C(=O)OCCN(C)Cc2ccccc2)C1c1cccc([N+](=O)[O-])c1.Cl (stereo not given) [Nicardipine HCl] + CN(C)C/C=C/C(=O)Nc1cc2c(Nc3ccc(F)c(Cl)c3)ncnc2cc1O[C@H]1CCOC1 [Afatinib]
Second: CC(C)COc1ccc(CNC(=O)N(Cc2ccc(F)cc2)C2CCN(C)CC2)cc1 [Pimavanserin] + CN(C)C/C=C/C(=O)Nc1cc2c(Nc3ccc(F)c(Cl)c3)ncnc2cc1O[C@H]1CCOC1 [Afatinib]
The “cell viability of combination” value of the first is higher: 58.7 for the first, 52.8 for the second.

Going from `CCCCCCCCc1ccc(CCC(N)(CO)CO)cc1.Cl` [Fingolimod (FTY720)] + CN(C)C/C=C/C(=O)Nc1cc2c(Nc3ccc(F)c(Cl)c3)ncnc2cc1O[C@H]1CCOC1 [Afatinib] to `Cl.Clc1ccccc1CN1CCc2sccc2C1` [Ticlopidine HCl] + CN(C)C/C=C/C(=O)Nc1cc2c(Nc3ccc(F)c(Cl)c3)ncnc2cc1O[C@H]1CCOC1 [Afatinib], the “cell viability of combination” value rises from 53.7 to 57.8.

Going from `CNC1CCC(c2ccc(Cl)c(Cl)c2)c2ccccc21.Cl` (stereo not given) [Sertraline HCl] + CN(C)C/C=C/C(=O)Nc1cc2c(Nc3ccc(F)c(Cl)c3)ncnc2cc1O[C@H]1CCOC1 [Afatinib] to `CCc1cnn2c(NCc3ccc[n+]([O-])c3)cc(N3CCCCC3CCO)nc12` (stereo not given) + CN(C)C/C=C/C(=O)Nc1cc2c(Nc3ccc(F)c(Cl)c3)ncnc2cc1O[C@H]1CCOC1 [Afatinib], the “cell viability of combination” value falls from 53.4 to 25.6.

In the case of `CO[C@H]1C[C@@H]2CC[C@@H](C)[C@@](O)(O2)C(=O)C(=O)N2CCCC[C@H]2C(=O)O[C@H]([C@H](C)C[C@@H]2CC[C@@H](O)[C@H](OC)C2)CC(=O)[C@H](C)/C=C(\C)[C@@H](O)[C@@H](OC)C(=O)[C@H](C)C[C@H](C)/C=C/C=C/C=C/1C` [Rapamycin (Sirolimus)] + CN(C)C/C=C/C(=O)Nc1cc2c(Nc3ccc(F)c(Cl)c3)ncnc2cc1O[C@H]1CCOC1 [Afatinib], the “cell viability of combination” value is reported as 51.

What follows are molecules tested on WHIM2 (cells of a triple-negative basal-like breast cancer xenograft) in the same assay as above. Details: 1 µM; 72 h; partner dose: 10 nM.
Experimental: as §1

Going from `Nc1c(CC(=O)[O-])cccc1C(=O)c1ccccc1.O.[Na+]` [Amfenac Sodium Monohydrate] + CN(C)C/C=C/C(=O)Nc1cc2c(Nc3ccc(F)c(Cl)c3)ncnc2cc1O[C@H]1CCOC1 [Afatinib] to `Cl.Cl.Fc1ccc(C(c2ccc(F)cc2)N2CCN(CC=Cc3ccccc3)CC2)cc1` [Flunarizine 2HCl] + CN(C)C/C=C/C(=O)Nc1cc2c(Nc3ccc(F)c(Cl)c3)ncnc2cc1O[C@H]1CCOC1 [Afatinib], the “cell viability of combination” value rises from 47.6 to 50.6.

Going from `Cc1nc(Nc2ncc(C(=O)Nc3c(C)cccc3Cl)s2)cc(N2CCN(CCO)CC2)n1` + CN(C)C/C=C/C(=O)Nc1cc2c(Nc3ccc(F)c(Cl)c3)ncnc2cc1O[C@H]1CCOC1 [Afatinib] to `CNC(=O)c1cc(Oc2ccc(NC(=O)Nc3ccc(Cl)c(C(F)(F)F)c3)c(F)c2)ccn1.Cl` [Regorafenib hydrochloride] + CN(C)C/C=C/C(=O)Nc1cc2c(Nc3ccc(F)c(Cl)c3)ncnc2cc1O[C@H]1CCOC1 [Afatinib], the “cell viability of combination” value rises from 30.8 to 43.3.

Going from `COc1cccc2c1C(=O)c1c(O)c3c(c(O)c1C2=O)CC(O)(C(=O)CO)CC3OC1CC(N)C(O)C(C)O1` (stereo not given) [Doxorubicin] + CN(C)C/C=C/C(=O)Nc1cc2c(Nc3ccc(F)c(Cl)c3)ncnc2cc1O[C@H]1CCOC1 [Afatinib] to `CC(=O)C1(O)Cc2c(O)c3c(c(O)c2C(OC2CC(N)C(O)C(C)O2)C1)C(=O)c1ccccc1C3=O.Cl` (stereo not given) [Idarubicin HCl] + CN(C)C/C=C/C(=O)Nc1cc2c(Nc3ccc(F)c(Cl)c3)ncnc2cc1O[C@H]1CCOC1 [Afatinib], the “cell viability of combination” value falls from 15.6 to 11.7.

Going from `O=C(c1ccc(F)c(F)c1Nc1ccc(I)cc1F)N1CC(O)(C2CCCCN2)C1` (stereo not given) [Cobimetinib] + CN(C)C/C=C/C(=O)Nc1cc2c(Nc3ccc(F)c(Cl)c3)ncnc2cc1O[C@H]1CCOC1 [Afatinib] to `C[C@H]1O[C@@H](O[C@H]2[C@@H](O)C[C@H](O[C@H]3[C@@H](O)C[C@H](O[C@H]4CC[C@@]5(C)[C@H](CC[C@@H]6[C@@H]5C[C@@H](O)[C@]5(C)[C@@H](C7=CC(=O)OC7)CC[C@]65O)C4)O[C@@H]3C)O[C@@H]2C)C[C@H](O)[C@@H]1O` [Digoxin] + CN(C)C/C=C/C(=O)Nc1cc2c(Nc3ccc(F)c(Cl)c3)ncnc2cc1O[C@H]1CCOC1 [Afatinib], the “cell viability of combination” value rises from 27 to 61.3.
